# In the library only some 0.92% were active in any assay of this set; here they are far more common.
# Mtb hypoxia inh = inhibitors of hypoxia-regulated fluorescent reporter in Mycobacterium tuberculosis. M. tuberculosis hypoxia-regulated fluorescent reporter, fluorescence. fluorescence inhibition, % (concentration not given with the values). AID 1159583. actives 0.1% (n = 300,000); in the data active = fluorescence inhibition mostly above about 23%, no sharp cut-off; inactive = mostly below about 17%
# UGM FP inh = Mtb UDP-galactopyranose mutase inhibition. purified UGM, fluorescence polarization probe displacement. inhibition, % at 10 µM. actives 0.06% (n = 320,000). AID 504406; in the data active = inhibition above about 10%, passing the limit was not always enough
# RecA splice inh = inhibitors of M. tuberculosis RecA intein splicing. inhibition, % (no concentration beside the values). actives 0.75% (n = 290,000). cell-free RecA intein splicing, fluorescence. AID 2221. P9WHJ3; in the data active = inhibition above about 30%;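 also: 0% = vehicle wells and 100% = reference inhibitor control wells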
# Rv3671c protease = Rv3671c (M. tuberculosis) protease inhibition | inhibition, % at 5.96 µM | actives 0.048% (n = 320,000) | P9WHR9; in the data active = inhibition above about 38%;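 also: extracellular domain of Rv3671c used as enzyme; 0% = enzyme with DMSO and 100% = no enzyme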
# Target sequence (P9WHR9 whole entry, looked up, the tested form may be a part): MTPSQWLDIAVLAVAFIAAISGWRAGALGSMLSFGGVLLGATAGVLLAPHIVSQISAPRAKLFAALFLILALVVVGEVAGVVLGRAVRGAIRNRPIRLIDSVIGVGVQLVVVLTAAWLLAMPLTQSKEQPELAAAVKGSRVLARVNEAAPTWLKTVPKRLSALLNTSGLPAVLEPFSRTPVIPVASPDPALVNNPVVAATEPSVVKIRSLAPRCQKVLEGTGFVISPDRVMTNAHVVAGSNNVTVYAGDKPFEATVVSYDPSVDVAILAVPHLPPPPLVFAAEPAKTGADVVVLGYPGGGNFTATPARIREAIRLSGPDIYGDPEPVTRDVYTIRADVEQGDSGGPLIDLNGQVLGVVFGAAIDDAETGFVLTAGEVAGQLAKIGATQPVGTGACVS
# FadD28 FP inh = blocks FadD28 binding to the bisubstrate probe; fluorescence polarization; inhibition, % at 12.5 µM; actives 0.22% (n = 360,000); AID 588549; in the data active = inhibition above about 8.5%, passing the limit was not always enough
# An asterisk follows results filed as active; i = inactive; ? = inconclusive; . = no result given.
SMILES,Mtb hypoxia inh,UGM FP inh,RecA splice inh,Rv3671c protease,FadD28 FP inh
C=CCN1C(=O)c2cccc3c(N4CCCCC4)ccc(c23)C1=O,-0.7,7.4,-45.1,-4.5,-0.5
Cc1cccc(C(=O)NC2C(=O)NNC2c2ccc(Cl)cc2)c1 (stereo not given),.,-0.7,91.6*,-25.6,-2.0
CCn1c(COc2ccc(Cl)cc2)nnc1SC1CCc2ccccc2C1=O (stereo not given),-2.0,-2.3,62.4*,6.3,-3.0
O=S1(=O)CCOC2Cc3ccccc3C2N1Cc1cccc(C(F)(F)F)c1 (stereo not given),10.7,.,.,.,.
CCn1c(O)c(N=NC(=O)c2ccc(CSc3nncn3C)cc2)c2ccccc21,42.0*,-2.3,-1.6,-10.5,0.8
CN(C)CC(Cl)=C(Cl)c1ccccc1,5.5,.,.,.,.
CCc1c(C(=O)NN=Cc2ccc(C)o2)csc1C,4.8,.,.,.,.
CCCn1nc(NS(=O)(=O)c2cccc3nonc23)c2cc3cccc(C)c3nc21,1.6,1.5,11.2,9.0,9.9*
CC1CCN(S(=O)(=O)c2ccc(NN=C(C#N)C#N)cc2)CC1,.,.,.,-35.9,.
N#CC1=C(N)Oc2n[nH]c(-c3cccs3)c2C1C1CCCCC1 (stereo not given),11.7,1.3,18.8,-14.8,0.7
Cc1ccc(-n2[nH]c(C)c(C=Nc3ccccn3)c2=O)cc1,6.7,.,.,.,.
COC(=O)CC1C(=O)NCCN1C(=O)c1ccc(S(=O)(=O)N2CCOCC2)cc1 (stereo not given),.,-2.2,0.9,1.2,14.0*
Cc1cccc(Sc2c(C=O)c3ccccc3n2C)c1,3.3,0.9,30.4*,1.0,-3.5
COCCn1c(N)c(C(=O)NCC2CCCO2)c2nc3ccccc3nc21 (stereo not given),.,0.1,i,-190.7,-2.5
Cc1ccc(CSCCNC(=O)c2ccc(N(C)S(=O)(=O)c3ccccc3)cc2)cc1,18.7,4.4,6.2,-40.0,8.8*
C#CCNC(=O)C1=CC(c2coc3ccccc3c2=O)CC(OCCCCO)O1 (stereo not given),-3.6,.,.,.,.
Cc1nn(CCc2nn[nH]n2)c2nc(-c3ccc(C4CCCCC4)cc3)cc(C(F)(F)F)c12,9.4,-0.9,34.3*,5.2,14.4*
COC(CN(C(=O)CCl)C(C(=O)NC1CCCCC1)c1ccc(C)cc1)OC (stereo not given),10.4,0.1,31.6*,-5.2,-3.9
COc1cccc(/C=C/C(=O)c2ccc(NS(=O)(=O)c3ccc(C)cc3)cc2)c1,4.5,1.8,33.9*,-160.3,-1.2
O=C(O)c1ccc(Nc2nc(-c3cc4ccccc4oc3=O)cs2)cc1O,4.3,.,-10.4,.,30.2*
CC(C)(C)C1CCc2c(C(=O)NN=Cc3cccs3)csc2C1 (stereo not given),-6.5,.,.,.,.
CCC(C)/C=C(C)/C=C/C1=CC2=C(Cl)C(=O)C(C)(OC(C)=O)C(=O)C2=CO1 (stereo not given),.,1.0,-3.0,-8.1,?
COc1ccc(-n2c(C)ccc2-c2ccccc2)cn1,.,57.6*,3.0,-6.6,-0.4
O=[N+]([O-])c1cc(S(=O)(=O)N2CCCC2)ccc1NN=Cc1ccncc1,-3.7,.,.,.,.
O=C(Oc1ccc(OC(=O)c2ccncc2)cc1)c1ccncc1,37.3*,-3.9,1.8,0.5,-2.0
SMILES,Mtb hypoxia inh,UGM FP inh,RecA splice inh,Rv3671c protease,FadD28 FP inh
CCC(=O)Nc1ccc(C(=O)Cn2ncc(Cl)c(Cl)c2=O)cc1,.,5.7,8.3,-2.6,-5.0
NC(=O)C[n+]1cccc2ccccc21,6.7,11.3*,-5.0,4.0,-0.8
COC(=O)C1=C(c2ccc(OC)c(OC)c2)CC2CCC1N2C(=O)NCCO (stereo not given),9.1,.,.,.,.
Cn1c(=O)c2nncnc2n(C)c1=O,-2.3,0.7,0.7,0.6,-4.2
COc1ccc(C2CC(c3ccccc3OC(C)=O)=NN2C(=O)/C=C/c2ccccc2)cc1OC (stereo not given),3.8,2.4,25.5,-17.1,-6.2
CCc1nc2ccc(C(=O)NCCCn3ccnc3)cn2c1N(C)Cc1cc2ccccc2s1,.,.,.,.,9.2*
CSCCC(NC(=O)OC(C)(C)C)c1nnc(SCC(N)=O)o1 (stereo not given),5.7,.,.,.,.
O=C1/C(=C/c2ccccc2F)SC(=S)N1CC(=O)N1CCCCC1c1cccnc1 (stereo not given),.,-2.2,32.4*,-7.5,-0.9
C#CCOCCOCCOCCNc1nc(N2CCN(C(=O)CCCCCCCCCCNC(=O)[C@H](CCCCN)n3cc(C[C@@H](C)CC)nn3)CC2)nc(N2CCN(C(=O)CCCCCCCCCCNC(=O)[C@H](CCCCN)n3cc(C[C@@H](C)CC)nn3)CC2)n1,.,-2.5,65.5*,-12.6,-23.9
